A short description of assay [1]: ATG_XTT_Cytotoxicity: Cytotoxicity Assessment in the Attagene TRANS-FACTORIAL HepG2 Assay (AID 2283584).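 As to AC50: cells exposed to compound for 24 h before reading; active means loss of viability signal versus DMSO baseline.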 In short, it runs like this:
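XTT readout of cell number in transfected HepG2 cells, 24 h post-dosing; DMSO serves as negative control and baseline, with activity taken as loss of viability signal.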

Assay [2] in a line: TOX21_p53_BLA_p2_viability: Viability Assessment in the Tox21 HCT-116 p53 Agonism Beta-lactamase Assay, Phase 2 (AID 2283591).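 Also: actives lower the ATP signal meaning cytotoxicity.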 In outline: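 Cytotoxicity readout: CellTiter-Glo ATP luminescence, 30 min at room temperature, after the beta-lactamase read. Cells were HCT116 exposed 16 h at 37C to compounds pin-transferred at 217-fold dilution from DMSO stocks.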
Assay [3] has as its target Cellular tumor antigen p53 (Homo sapiens) (UniProt P04637). Put plainly: TOX21_p53_BLA_p2_ratio: Tox21 HCT-116 p53 Agonism Beta-lactamase Assay, Ratio, Phase 2 (AID 2283592). In outline:
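Readout: blue/green (460/530 nm) FRET emission ratio after 2 h CCF4-AM loading at room temperature, excitation 405 nm. HCT116 p53 bla cells, 16 h compound exposure at 37C, 5% CO2; agonist direction fitted against DMSO baseline.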

Assay [4] in a line: TOX21_p53_BLA_p3_viability: Viability Assessment in the Tox21 HCT-116 p53 Agonism Beta-lactamase Assay, Phase 3 (AID 2283593).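 Also: cells exposed to compound for 16 h before reading.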 In short, it runs like this: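 Cellular ATP was quantified by CellTiter-Glo luminescence, read after 30 min at room temperature. Beforehand, HCT116 cells (4000/well) received compound 5 h post-seeding, 217-fold diluted from DMSO, then incubated 16 h at 37C.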

This passage reports outcome and AC50 results from PubChem BioAssay (EPA / NIEHS).

Records with an inconclusive call do not appear. More than one record can exist for a structure, and the calls need not agree. Calls of active or inactive are those of the source. The calls were made as follows: active = hit-call score of the fitted dose curve at least 0.9, where 1 is the maximum; inconclusive = response in the unintended direction; inactive = score below 0.9.

Sequence of Cellular tumor antigen p53 (Homo sapiens) (P04637 whole entry, looked up): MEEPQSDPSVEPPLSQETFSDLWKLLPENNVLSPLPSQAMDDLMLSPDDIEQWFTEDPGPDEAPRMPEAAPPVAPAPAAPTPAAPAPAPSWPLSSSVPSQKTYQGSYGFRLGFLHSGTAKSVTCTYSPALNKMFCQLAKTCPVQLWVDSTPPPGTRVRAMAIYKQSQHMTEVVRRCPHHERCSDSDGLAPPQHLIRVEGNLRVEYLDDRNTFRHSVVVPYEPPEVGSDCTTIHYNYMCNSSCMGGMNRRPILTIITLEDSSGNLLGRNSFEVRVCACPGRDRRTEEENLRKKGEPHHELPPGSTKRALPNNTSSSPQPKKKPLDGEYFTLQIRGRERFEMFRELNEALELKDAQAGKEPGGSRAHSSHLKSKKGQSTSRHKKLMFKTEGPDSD

Consider `[Na+]`, for which the molecule was called inactive in assay [1], in assay [2], in assay [3] and in assay [4].
For the molecule `O=S1(=O)CC(Cl)(Cl)C(Cl)(Cl)C1`, the results for the AC50 in assay [1], in assay [2] and in assay [4] were 26 µM (active), 7.38 µM (active) and 24.9 µM (active), respectively. In addition, the outcome in assay [3] was inactive.
`CCC(C)(C)C1CCC(OC)CC1` (stereo not given): the outcome in assay [1], in assay [2], in assay [3] and in assay [4] was inactive.
On to `CCCCCCCCCC(=O)OCC`, for which the result in assay [1], in assay [2], in assay [3] and in assay [4] was inactive.
On to `CC(=O)c1ccc(O)cc1`, for which the call in assay [1], in assay [2], in assay [3] and in assay [4] was inactive.
Turning to `Cc1ccncc1`, the outcome in assay [1], in assay [2], in assay [3] and in assay [4] was inactive.
`CC(O)COCC(C)O` (stereo not given): the call in assay [1], in assay [2], in assay [3] and in assay [4] was inactive.
With `CCC(C)(C)c1cc(O)c(C(C)(C)CC)cc1O`, the call in assay [1], in assay [2], in assay [3] and in assay [4] was inactive.
For the molecule `NC(N)=S`, the call in assay [1], in assay [2], in assay [3] and in assay [4] was inactive.
In the case of `O=[N+]([O-])c1cc(N(CCO)CCO)ccc1NCCO`, the molecule was called inactive in assay [1], in assay [2], in assay [3] and in assay [4].
Take `Nc1ccn([C@H]2CC[C@@H](CO)O2)c(=O)n1`: the molecule was called inactive in assay [1], in assay [2], in assay [3] and in assay [4].
For `NC(=O)c1cccnc1`, the result in assay [1], in assay [2], in assay [3] and in assay [4] was inactive.
Take `CCCc1ccc(O)cc1`: the molecule was called inactive in assay [1], in assay [2], in assay [3] and in assay [4].
Consider `CCc1cccc(O)c1`, for which the molecule was called inactive in assay [1], in assay [2] and in assay [3].
As for `Nc1ccc(O)c(N)c1`, the molecule was called inactive in assay [1], in assay [2], in assay [3] and in assay [4]. Also, the AC50 (commonly the midpoint of the concentration-response curve, whichever way the signal moves) in assay [4] was 64 µM (active).
`Cc1cc(N)n(-c2ccccc2)n1`: the result in assay [1], in assay [2] and in assay [4] was inactive.
In the case of `CC1COC(=O)O1` (stereo not given), the molecule was called inactive in assay [1], in assay [2], in assay [3] and in assay [4].
On to `c1coc(CNc2ncnc3nc[nH]c23)c1`, for which the outcome in assay [1], in assay [2] and in assay [4] was inactive.
In the case of `CCCCCCCCOC(C)=O`, the result in assay [1] and in assay [3] was inactive.
As for `CCCCCCCC1CCCC1=O` (stereo not given), the call in assay [1] and in assay [3] was inactive.
Consider `CN1CCc2cccc3c2[C@H]1Cc1ccc(O)c(O)c1-3`, for which the molecule was classed as inactive in assay [1], in assay [3] and in assay [4]. For the same molecule, the concentration at half-maximal activity (AC50) in assay [3] was 56.6 µM (active).
As to `CC(C)CCOC(=O)CC(C)C`, the molecule was called inactive in assay [1], in assay [2] and in assay [4].
Take `O=C(OCc1ccccc1)c1ccccc1O`: the molecule was called inactive in assay [1], in assay [3] and in assay [4].
For the molecule `C/C=C(\C)C(=O)OC/C=C(\C)CCC=C(C)C`, the molecule was classed as inactive in assay [1] and in assay [3].
As for `CC/C=C\CCOC(C)OCC` (stereo not given), the outcome in assay [1] and in assay [3] was inactive.
On to `CC1(C)CC(=O)CC(C)(C)N1`, for which the molecule was classed as inactive in assay [1] and in assay [3].
For the molecule `CCCCCCC(C)O` (stereo not given), the molecule was classed as inactive in assay [1], in assay [3] and in assay [4].
In the case of `C=CC(O)CCCCC` (stereo not given), the molecule was classed as inactive in assay [1], in assay [3] and in assay [4].
In the case of `C=CCOCC(O)CO` (stereo not given), the result in assay [1], in assay [2] and in assay [4] was inactive.
On to `CN(C)C`, for which the result in assay [1], in assay [3] and in assay [4] was inactive.
Take `CC(=O)c1ccc2ccccc2c1`: the result in assay [1] and in assay [3] was inactive.
As for `CC(=O)CC(C)(C)C1CCCCC1`, the molecule was called inactive in assay [1] and in assay [3].
On to `CC(C)OB(OC(C)C)OC(C)C`, for which the outcome in assay [1] and in assay [3] was inactive.
Regarding `CCCCCCCCCOS(=O)(=O)O`, the molecule was classed as inactive in assay [1] and in assay [3].
`C=C(C)CCCC(C)CCO` (stereo not given): the result in assay [1], in assay [2] and in assay [4] was inactive.
On to `CC(=O)Nc1cc(S(=O)(=O)O)cc2cc(S(=O)(=O)O)c(N=Nc3ccccc3)c(O)c12`, for which the result in assay [1] and in assay [3] was inactive.
In the case of `CC(C)(C)C1CCC(O)CC1` (stereo not given), the outcome in assay [1], in assay [3] and in assay [4] was inactive.
In the case of `COc1ccccc1O`, the call in assay [1], in assay [3] and in assay [4] was inactive.
As for `FC(F)(F)c1ccc(Cl)c(Cl)c1`, the call in assay [1], in assay [3] and in assay [4] was inactive.
In the case of `CCCCCCCOC(C)=O`, the result in assay [1], in assay [2] and in assay [4] was inactive.
`CCCO`: the outcome in assay [1] and in assay [3] was inactive.
In the case of `CCC(C)C1CCCCC1=O` (stereo not given), the molecule was called inactive in assay [1] and in assay [3].
On to `C=C(C)C(=O)OCCN(C)C`, for which the molecule was called inactive in assay [1], in assay [2] and in assay [4].
With `CC(=O)CCc1ccc(O)cc1`, the call in assay [1] and in assay [3] was inactive.
Regarding `CCCc1ccc(N)cc1`, the molecule was called inactive in assay [1] and in assay [3].
As for `CC(C)(O)CCc1ccccc1`, the outcome in assay [1] and in assay [3] was inactive.
Regarding `CCCCN(CCCC)CCCCCCN(CCCC)CCCC`, the molecule was called inactive in assay [1], in assay [3] and in assay [4].
Turning to `ClCCOCCOCCCl`, the molecule was called inactive in assay [1] and in assay [3].
As to `c1ccc(OCCOc2ccccc2)cc1`, the outcome in assay [1], in assay [3] and in assay [4] was inactive.
As for `NC(=O)NC(N)=O`, the call in assay [1], in assay [3] and in assay [4] was inactive.
For `CC(C)COC(=O)c1ccccc1O`, the molecule was classed as inactive in assay [1], in assay [3] and in assay [4].
For the molecule `CC/C=C\CCCCO`, the molecule was called inactive in assay [1] and in assay [3].
For `CC(C)(O)C(=O)c1ccc(OCCO)cc1`, the outcome in assay [1] and in assay [3] was inactive.
Consider `CCCCCCCCCCCCCCCCCC(=O)OCCCCCCCCCCCCCC(C)C`, for which the call in assay [1] and in assay [3] was inactive.
`COc1ccc(C(C)=O)cc1`: the molecule was classed as inactive in assay [1] and in assay [3].
For `CCCCOCCOCCOCCO`, the outcome in assay [1], in assay [2] and in assay [4] was inactive.
